Compound activity from PubChem BioAssay.
Pf growth 96h – Primary qHTS for delayed death inhibitors of the malarial parasite plastid, 96 hour incubation. hit rate 6.9% among 320,000. Potency, µM (series often up to 28.7 µM), usual class: inhibitors. P. falciparum luciferase reporter growth, 96 h
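P. falciparum expressing integrated firefly luciferase, in erythrocytes at 2% hematocrit, 0.05% parasitemia, incubated with compounds 96 h at 37 C, 5% CO2. Growth inhibition read as loss of luminescence; two-generation exposure targets delayed-death apicoplast inhibitors.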
Shiga inhibitor – A qHTS for Small Molecule Inhibitors of Shiga Toxin | Vero cells, Shiga toxin protein synthesis inhibition reporter | inhibition, % at 38.7 µM | hit rate 9.2% among 290,000 | AID 2315, 2010; in the data active means inhibition mostly above about 28%, no sharp cut-off; inactive means mostly below about 43%
Cycloheximide cs – Cycloheximide Counterscreen for Small Molecule Inhibitors of Shiga Toxin; cell reporter, cycloheximide protein synthesis inhibition counterscreen; max response, %; hit rate 12% among 300,000; in the data active means max response mostly above about 13%, no sharp cut-off; inactive means mostly below about 14%; further: read at 38.3 µM for the half of the compounds with a filed dose
HCMV antiviral – qHTS Assay for inhibitors of the human cytomegalovirus (HCMV). activity change, negative = inhibition, % at 57.5 µM. HFF cells, HCMV-luciferase reporter, 72 h; hits give low values. hit rate 4.5% among 410,000; in the data active means activity change below about -60%; inconclusive means no clear call, values can overlap the other calls; inactive means above about -39%
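Luciferase read-out from HCMV-luciferase-infected HFFs (MOI 1 PFU/cell) 72 h post infection at 37C; compounds added after 16 h cell attachment; activity normalized between buffer-only basal and Salinomycin (10uM) inhibitor controls.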
Pf growth 48h – Primary qHTS for delayed death inhibitors of the malarial parasite plastid, 48 hour incubation; P. falciparum luciferase growth in erythrocytes, 48 h; Potency, µM (top dose mostly 28.7 µM), hits mostly inhibitors; hit rate 5.9% among 310,000; AID 504832, 2011
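Parasite viability was followed by luminescence of a genomically integrated firefly luciferase. Cultures held 0.1% parasitemia at 2% hematocrit (final), incubated under 5% CO2 at 37 C.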
Numbers stand for hits; - = inactive; ? = inconclusive; . = not tested or not shown. Hits are enriched below; roughly 20% of the tested compounds scored in any of these assays. Unless noted, the call rests on the fitted dose curve; in most records, active means well fitted inhibition curve with a large enough effect; inconclusive means small, poorly fitted or top-dose-only effect, or another doubt; inactive means no such curve, though single readings can be large or run the other way.

SMILES | Pf growth 96h | Shiga inhibitor | Cycloheximide cs | HCMV antiviral | Pf growth 48h
CCOC(=O)C1CCN(c2cc3c(cc2NC(=O)c2ccc(OC)c(OC)c2)n(C)c(=O)n3C)CC1 | ? | - | - | - | 8.3µM
COCCCNc1oc(-c2ccccc2Cl)nc1C#N | - | - | 15.5 | - | -
CCOC(=O)c1c(NC(=O)c2cc(=O)c3c(C)cc(C)cc3o2)sc(C(C)=O)c1C | . | . | . | - | .
COc1ccc(OC)c(NC(=O)Cn2cc(C(=O)c3ccc(Cl)cc3)c(=O)c3cc(OC)ccc32)c1 | . | . | . | - | .
CCOc1ccc(NC(=O)CSc2ncn[nH]2)cc1 | 12µM | - | 18 | - | -
CC(=O)/C(=N\Nc1ccccc1)Oc1ccc([N+](=O)[O-])cc1 | 10µM | - | - | - | 9.3µM
CCOc1ccc(CCNC(=O)CS(=O)(=O)Cc2nc(-c3cccc(Cl)c3)oc2C)cc1 | . | . | . | - | .
CCOc1ccc(CNC(=O)c2nnc(CS(=O)(=O)c3ccccc3)o2)cc1OC | ? | - | - | - | 4.7µM
Cc1ccc(N(Cc2ccccc2)C(=O)CN2C(=O)NC3(CCCC3)C2=O)cc1 | ? | - | - | - | ?
N#Cc1ccc(COC(=O)CSc2nnc(C3CCCCC3)n2N)cc1 | - | - | - | - | -
Cc1ccc(C(OCC(O)CN2CCCCC2)c2ccccc2)cc1 (stereo not drawn) | ? | - | - | - | ?
COc1cc(C(=O)N2CCN(S(=O)(=O)c3cccs3)CC2)cc(OC)c1C | ? | - | - | - | ?
S=C(NCCc1ccc(Cl)cc1)NC1CCCCC1 | ? | 103 | 56 | - | -
CCOC(=O)c1[nH]c(C)c(CCC(=O)NCc2cccc(C)c2)c1C | . | . | . | - | .
Cc1cccc(NS(=O)(=O)c2ccc(C3CCCCC3)cc2)n1 | . | - | - | - | 9.3µM
O=C1N=C(N2CCCC2)S/C1=C\c1ccccc1 | ? | - | - | - | 15µM
CC(C)c1cccc(-c2csc(C(O)c3ccc(F)cc3)n2)c1 (stereo not drawn) | . | . | . | - | .
COc1ccccc1/C=C/C=N/n1c(-c2ccncc2)n[nH]c1=S | 7.4µM | - | - | - | -
COc1cccc(CNC(=O)CCC2CCCN(C(=O)c3cc(C4CC4)[nH]n3)C2)c1 (stereo not drawn) | - | 34.3 | 17.1 | - | -
Cc1ccc(NS(=O)(=O)c2cc(C(=O)NCc3ccccn3)ccc2Cl)cc1C | ? | - | - | - | -
Cc1cccc(C(=O)OCC(=O)NC2CCCCCCC2)c1 | - | . | . | -64 | -
O=c1cc(CCl)[nH]c2nc3ccccc3n12 | - | - | - | - | -
Cc1ccc(O)c(C(=O)c2cnc3c(c2)c(-c2ccc(F)cc2)c(C#N)c(=O)n3C)c1 | ? | - | - | ? | ?
CCc1ccc(Oc2nc3c(C)cccn3c(=O)c2/C=C(\C#N)c2nc3ccccc3s2)cc1 | . | . | . | - | .
Cc1cccc(NC(=O)c2ccc(Cl)c(S(=O)(=O)N3CCCC3)c2)n1 | 7.38µM | 59.4 | 54.5 | - | ?
SMILES | Pf growth 96h | Shiga inhibitor | Cycloheximide cs | HCMV antiviral | Pf growth 48h
CN(C(=O)c1ccccc1C(=O)OCC(=O)c1ccc(F)c(F)c1)C1CCCCC1 | ? | . | . | - | ?
COC(=O)C1CCN(c2csc3ccc(C)cc3c2=O)CC1 | . | . | . | - | .
COc1cccc(NC(=O)c2ocnc2C)c1 | - | 63.1 | 25.5 | - | -
O=C(Nc1nc2c(s1)CCCC2)c1cc(-c2ccccc2)nc2ccccc12 | - | - | 14 | - | ?
Nn1c(-c2cccc(Br)c2)n[nH]c1=S | - | - | - | - | -
CCc1nc2ccccc2c(C(=O)Nc2cccc(C)c2)c1C | ? | - | - | - | ?
COc1ccc(C)cc1NC(=O)CN1C(=O)C2CC=CCC2C1=O (stereo not drawn) | - | . | . | - | ?
CN(C)S(=O)(=O)Oc1ccsc1C(=O)Nc1cccc(Cl)c1 | ? | - | - | - | 1.7µM
O=C(N=Nc1c(O)[nH]c2c(Cl)cc(Cl)cc12)c1ccccc1O | . | . | . | - | .
Oc1cccnc1CN1CCCCC1 | . | . | . | - | .
COc1c(O)cc2c(c1OC)-c1ccc(SC)c(=O)cc1C(NC(C)=O)CC2 (stereo not drawn) | . | . | . | -77.7 | .
COCCCNC(=O)CSc1nc2ccccc2c(=O)n1Cc1ccco1 | . | . | . | - | .
